In PubChem BioAssay (Tox21) one finds Potency data, which are given here for nine compounds.

Records with an inconclusive call do not appear. Active and inactive are the calls of the source. Unless noted, calls come from the whole dose curve; as a rule, active = well fitted curve in the direction sought with a large enough effect in the repeat runs; inconclusive = weak or mixed curves; inactive = no such curve, though single readings can be large; an effect the other way counts as inactive or inconclusive.

A short description of assay [1]: qHTS assay to identify small molecule antagonists of the estrogen receptor alpha (ER-alpha) signaling pathway using the BG1 cell line in the presence of 0.1 nM 17-beta-estradiol - cell viability counter screen (AID 1259241). Note: nearly all actives have a fitted effect of over 40% in size. The method, boiled down:
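Following 5 days in phenol red-free medium with charcoal-stripped serum, VM7Luc4E2 cells received test compounds alongside 0.1 nM 17beta-estradiol (final) at 37C for 22 hr. Live cells were then quantified via protease-substrate fluorescence.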
In general terms: Quantitative high-throughput screening tests each substance at several concentrations.

A short description of assay [2]: qHTS assay to identify small molecule antagonists of the androgen receptor (AR) signaling pathway using the MDA cell line in the presence of 0.5 nM R1881 - cell viability counter screen (AID 1259242). Note: nearly all actives have a fitted effect of over 45% in size. The method, boiled down: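 Human breast carcinoma MDA-kb2 cells, cultured without CO2, receive compounds alongside 0.5 nM (final) R1881 agonist. After 16 hr at 37C, viability is taken as live-cell protease signal.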

The nature of assay [3]: qHTS assay to identify small molecule HDAC inhibitors (AID 1259364).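 Note: wild-type HCT-116 cells with endogenous class I/II HDAC activity; top concentration of the series differs between compounds; nearly all actives have a fitted effect of over 45% in size.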 In short, it runs like this:
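After a 2 hr compound incubation (37C, 5% CO2), HCT-116 cells seeded at 1,500/well the day before received HDAC-Glo reagent; signal read as luminescence after 30 min at room temperature.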

The nature of assay [4]: qHTS assay to identify small molecule HDAC inhibitors - cell viability counter screen (AID 1259365). Note: series mostly up to about 92 µM; nearly all actives have a fitted effect of over 50% in size. In short, it runs like this:
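HCT-116 wild-type, overnight attachment; 2hr drug exposure, 37C; CellTiter-Glo luminescent ATP readout after 30min RT.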

A short description of assay [5]: qHTS assay to identify small molecule agonists of the sonic hedgehog signaling (Shh) pathway - cell viability counter screen (AID 1259366). Note: nearly all actives have a fitted effect of over 50% in size. In short, it runs like this: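 Compounds in DMSO were pin-transferred onto 3T3 Gli1-Luc cells that had settled 4hr; plates then stood 24hr at 37C and 5% CO2. One hour before the end, CellTiter-Fluor was added and fluorescence recorded.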

Assay [6] is described as follows: qHTS assay to identify small molecule antagonists of the sonic hedgehog signaling (Shh) pathway - cell viability counter screen (AID 1259367). Note: nearly all actives have a fitted effect of over 55% in size. The method, boiled down: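 Tox21 library chemicals were tested on a Gli1-Luc NIH/3T3 clone (2,000 cells/well) stimulated by conditioned medium; viability was quantified as fluorescence from CellTiter-Fluor reagent added at 23 hr.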

A short description of assay [7]: qHTS assay to identify small molecule antagonists of the sonic hedgehog signaling (Shh) pathway (AID 1259369; calls by dose curve; note: nearly all actives have a fitted effect of over 45% in size). The method, boiled down:
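Gli1 transcriptional reporter (firefly Luc) in NIH/3T3 background, conditioned-medium activated. 24hr exposure, luminescence endpoint.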

The nature of assay [8]: qHTS assay to identify small molecule agonists of the androgen receptor (AR) signaling pathway in the presence of an antagonist - cell viability counter screen (AID 1259379).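 Note: MDA-kb2 human breast cancer cells carrying an MMTV luciferase reporter; series mostly up to about 92 µM; nearly all actives have a fitted effect of over 25% in size.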 In short, it runs like this:
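Counter screen for cell viability run in parallel with the AR agonist-mode luciferase assay. MDA-kb2 cells were co-treated with nilutamide (3.0uM final) and compounds, then incubated 16 hr at 37C, and CellTiter-Fluor fluorescence was measured.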

Assay [9] can be described thus: qHTS assay to identify small molecule agonists of the estrogen receptor beta (ER-beta) signaling pathway - cell viability counter screen (AID 1259380). Note: nearly all actives have a fitted effect of over 30% in size. The method, boiled down:
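In this qHTS counter screen, HEK293T cells carrying an ER-beta/UAS beta-lactamase reporter, grown in 2% charcoal-stripped FBS, received compound for 16 hr; ATP-based CellTiter-Glo luminescence was then read after 30 min at room temperature.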

The nature of assay [10]: qHTS assay to identify small molecule antagonists of the estrogen receptor beta (ER-beta) signaling pathway - cell viability counter screen (AID 1259382). Note: series mostly up to about 92 µM; nearly all actives have a fitted effect of over 55% in size. The method, boiled down: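 HEK293T ER-beta-UAS-bla, 2% charcoal-stripped FBS; compounds + 1nM E2 16 hr 37C; CellTiter-Glo luminescence, 30 min RT.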
Assay [11] is described as follows: qHTS assay to identify small molecule agonists of the estrogen receptor alpha (ER-alpha) signaling pathway in the presence of an antagonist - cell viability counter screen (AID 1259386).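 Note: series mostly up to about 92 µM; cells exposed to compounds for 22 h at 37 °C before the viability read; nearly all actives have a fitted effect of over 30% in size.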 In short, it runs like this: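 Steps: 5-day stripped-FBS culture; seed and incubate 24hr; add ICI-182,780 (10.0nM final); pin 15-point compound titration; incubate 22hr at 37C; add CellTiter-Fluor at 21hr; read fluorescence.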

Assay [12] in a line: qHTS assay to identify small molecule agonists of the sonic hedgehog signaling (Shh) pathway (AID 1259368; calls by dose curve; note: nearly all actives have a fitted effect of over 15% in size; note: potency is the fitted concentration of half-maximal effect). In short, it runs like this: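 Stable NIH/3T3 Gli1-Luc reporter clone; 24 hr cpd exposure after a 4 hr settling period; luminescence endpoint.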
Assay [13] addresses Estrogen receptor beta (Homo sapiens) (UniProt Q92731). The experiment in a line: qHTS assay to identify small molecule agonists of the estrogen receptor beta (ER-beta) signaling pathway (AID 1259377; active = well fitted activation curve with a large enough effect in the signal ratio in the repeat runs, not every such curve was filed as active; the % refers to the signal ratio). The method, boiled down:
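qHTS in ER-beta-UAS-bla HEK293T cells: 6 hr settling, then 16 hr compound at 37C, then LiveBLAzer substrate 2 h at RT before fluorescence reading.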

The target is the same in assay [14]. Put plainly: qHTS assay to identify small molecule antagonists of the estrogen receptor beta (ER-beta) signaling pathway (AID 1259378; active = well fitted inhibition curve with a large enough effect in the signal ratio in the repeat runs, not every such curve was filed as active; the % refers to the signal ratio; note: potency is the fitted concentration of half-maximal effect). In short, it runs like this:
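ER-beta-UAS-bla HEK293T cells in 2% charcoal-stripped FBS medium treated with compound plus 1nM final 17-beta-estradiol for 16 hr at 37C. Beta-lactamase reporter read by FRET substrate fluorescence after 2 hours at room temperature.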

Assay [15] in a line: qHTS assay to identify small molecule agonists or antagonists of the thyroid stimulating hormone receptor (TSHR) signaling pathway - wild type cell line counter screen (AID 1259384; calls by dose curve). The method, boiled down:
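Wild-type Hek293 cells, 800/well, 18 h at 37C, then compound with Ro20-1724 for 30 min RT. cAMP by HTRF (cAMP-d2/anti-cAMP cryptate), 1 h RT, fluorescence read. 15 concentrations, triplicates.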

The target of assay [16] is Thyrotropin receptor (Homo sapiens) (UniProt P16473). The experiment in a line: qHTS assay to identify small molecule antagonists of the thyroid stimulating hormone receptor (TSHR) signaling pathway (AID 1259385; calls by dose curve; note: nearly all actives have a fitted effect of over 20% in size). In short, it runs like this:
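TSHR-HEK293 cells (800/well) plated 18 h, then compounds with Ro20-1724 and TSH at 1.5 ng/mL final, 30 min at room temperature. cAMP quantified by HTRF (cAMP-d2/anti-cAMP-cryptate, 1 h); 15 concentrations in triplicate.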

Assay [17] concerns the target Estrogen receptor (Homo sapiens) (UniProt P03372). Put plainly: qHTS assay to identify small molecule agonists of the estrogen receptor alpha (ER-alpha) signaling pathway in the presence of an antagonist (AID 1259383; calls by dose curve; note: top concentration of the series differs between compounds; nearly all actives have a fitted effect of over 15% in size). The method, boiled down: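 ER-alpha agonism measured under antagonist challenge: 10.0nM ICI-182,780 (final) plus compound, 15 concentrations, 22hr, VM7Luc4E2 ERE-luciferase cells. Read by luminescence.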

Chain of Estrogen receptor beta (Homo sapiens) (Q92731 whole entry, looked up): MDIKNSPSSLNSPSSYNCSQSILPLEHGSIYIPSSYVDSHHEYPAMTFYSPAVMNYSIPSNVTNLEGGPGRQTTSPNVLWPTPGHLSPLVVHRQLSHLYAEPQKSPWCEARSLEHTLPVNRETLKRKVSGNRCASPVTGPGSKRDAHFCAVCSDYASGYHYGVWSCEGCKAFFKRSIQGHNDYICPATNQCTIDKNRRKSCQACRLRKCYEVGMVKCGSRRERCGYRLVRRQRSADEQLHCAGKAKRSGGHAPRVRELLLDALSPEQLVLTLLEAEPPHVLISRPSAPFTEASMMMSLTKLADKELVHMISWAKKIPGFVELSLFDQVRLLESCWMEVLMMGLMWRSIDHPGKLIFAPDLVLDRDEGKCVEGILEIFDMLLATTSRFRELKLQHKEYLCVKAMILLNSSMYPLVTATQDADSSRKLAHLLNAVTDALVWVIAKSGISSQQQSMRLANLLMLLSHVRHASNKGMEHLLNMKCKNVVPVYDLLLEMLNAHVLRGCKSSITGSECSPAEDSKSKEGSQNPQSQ
Chain of Thyrotropin receptor (Homo sapiens) (P16473 whole entry, looked up): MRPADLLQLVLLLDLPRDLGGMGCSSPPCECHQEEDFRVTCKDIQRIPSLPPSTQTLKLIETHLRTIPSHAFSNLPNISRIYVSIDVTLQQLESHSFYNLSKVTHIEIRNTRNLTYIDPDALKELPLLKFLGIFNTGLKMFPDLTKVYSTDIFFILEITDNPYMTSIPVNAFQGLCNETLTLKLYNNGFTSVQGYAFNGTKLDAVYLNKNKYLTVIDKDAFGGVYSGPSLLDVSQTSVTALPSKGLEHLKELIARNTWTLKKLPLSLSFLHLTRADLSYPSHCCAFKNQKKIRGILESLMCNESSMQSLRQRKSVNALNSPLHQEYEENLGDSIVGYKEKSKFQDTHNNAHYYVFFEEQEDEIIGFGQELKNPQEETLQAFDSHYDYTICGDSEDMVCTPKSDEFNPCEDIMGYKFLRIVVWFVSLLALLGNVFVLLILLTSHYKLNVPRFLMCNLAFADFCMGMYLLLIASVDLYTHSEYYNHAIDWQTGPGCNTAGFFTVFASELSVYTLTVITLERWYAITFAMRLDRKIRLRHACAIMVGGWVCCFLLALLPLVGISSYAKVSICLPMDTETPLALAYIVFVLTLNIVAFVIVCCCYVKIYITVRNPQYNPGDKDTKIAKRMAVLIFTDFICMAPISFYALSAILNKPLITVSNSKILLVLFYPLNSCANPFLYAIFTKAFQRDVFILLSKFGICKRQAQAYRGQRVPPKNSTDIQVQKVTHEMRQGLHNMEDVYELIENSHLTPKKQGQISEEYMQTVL
Chain of Estrogen receptor (Homo sapiens) (P03372 whole entry, looked up): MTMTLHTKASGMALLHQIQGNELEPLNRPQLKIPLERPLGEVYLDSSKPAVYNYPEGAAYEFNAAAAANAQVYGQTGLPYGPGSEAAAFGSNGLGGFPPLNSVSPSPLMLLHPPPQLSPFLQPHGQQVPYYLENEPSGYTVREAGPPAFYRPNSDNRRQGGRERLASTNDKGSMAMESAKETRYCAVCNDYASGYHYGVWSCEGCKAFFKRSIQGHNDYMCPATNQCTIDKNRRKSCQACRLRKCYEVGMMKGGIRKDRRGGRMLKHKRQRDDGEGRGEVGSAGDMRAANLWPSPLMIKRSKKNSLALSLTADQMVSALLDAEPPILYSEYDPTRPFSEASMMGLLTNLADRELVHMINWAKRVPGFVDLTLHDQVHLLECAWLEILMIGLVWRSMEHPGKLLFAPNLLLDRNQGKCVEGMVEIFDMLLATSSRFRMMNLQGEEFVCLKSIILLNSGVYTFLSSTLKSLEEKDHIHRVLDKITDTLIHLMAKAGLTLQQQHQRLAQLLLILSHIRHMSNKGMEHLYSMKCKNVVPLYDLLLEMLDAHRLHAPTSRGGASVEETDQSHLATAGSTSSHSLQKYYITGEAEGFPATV

For `CCCCC(CC)COC(=O)OOC(C)(C)C` (stereo not drawn), the Potency entry in assay [1], in [2], in assay [3], in assay [4], in assay [5] and in [6] was “inactive” throughout. Further, the Potency entry in assay [7], in [8], in assay [9], in assay [10] and in assay [11] was “inactive” in each case.
With `[C-]1=CC=CC1.[Cl][Zr+2][Cl].c1cc[cH-]c1`, the Potency entry in assay [1], in [2], in [3], in [4], in assay [6] and in assay [12] was “inactive” in each case. The Potency entry in [7], in assay [8], in assay [9], in assay [10] and in assay [11] was “inactive” each time.
As to `O=[N+]([O-])c1cccc2cccc([N+](=O)[O-])c12`, the Potency entry in assay [1], in assay [2], in assay [3], in [4], in [5] and in [6] was “inactive” in each case. Further, the Potency result in assay [12], in [13], in assay [9], in assay [10] and in [11] was “inactive” each time.
Regarding `CCCCn1cc[n+](C)c1` (tested in a mixture with another compound), the Potency result in [1], in assay [2], in assay [3], in assay [4], in assay [5] and in assay [6] was “inactive” in each case. Moreover, the Potency entry in assay [12], in assay [7], in assay [8], in assay [9], in assay [10] and in assay [11] was “inactive” throughout.
For `CNN`, the Potency result in [1], in [2], in assay [3], in [4], in assay [5] and in assay [6] was “inactive” each time. The Potency entry in [12], in assay [7], in assay [8], in assay [9], in assay [10] and in assay [11] was “inactive” throughout.
On to `C#CCC1=C(C)C(OC(=O)C2C(C=C(C)C)C2(C)C)CC1=O` (stereo not drawn), for which the Potency result in assay [1], in [2], in assay [3], in assay [4], in assay [5] and in [12] was “inactive” in each case. Also, the Potency entry in assay [7], in [13], in assay [8], in [10], in [15] and in assay [16] was “inactive” in each case. Besides, in assay [11], the Potency entry was “inactive”. Also, the Potency in [14] is 60.7 µM (active).
As for `N#CSCc1ccccc1`, the Potency entry in [1], in assay [2], in [3], in [4], in [5] and in assay [12] was “inactive” throughout. Also, the Potency result in assay [14], in [8], in assay [9], in assay [10], in assay [17] and in [15] was “inactive” throughout. The Potency result in [16] and in [11] was “inactive” throughout.
As for `CC1CCCC1`, the Potency result in [1], in [2], in assay [3], in [4], in assay [5] and in [6] was “inactive” in each case. Further, the Potency entry in assay [12], in assay [7], in assay [9], in assay [10], in [15] and in assay [16] was “inactive” throughout. Also, the Potency result in assay [11] was “inactive”.
As for `CC(=O)[O-].CC(=O)[O-].[Co+2]`, the Potency entry in assay [1], in [2], in [3], in assay [4], in assay [7] and in [8] was “inactive” throughout. Moreover, the Potency entry in [9], in assay [10] and in assay [11] was “inactive” in each case. In addition, the Potency in [12] is 54.5 µM (active).
